# Rows were chosen to be rich in hits. Some 1.4% of all compounds tested hit in one or more screens of this group.
# 14-3-3 Bad inh = inhibitors of 14-3-3 zeta/Bad binding, primary screen, biochemical, TR-FRET, bovine 14-3-3 zeta | 14-3-3 protein zeta/delta (Bos taurus), P63103 | TR-FRET 14-3-3zeta/Dy647-pBad peptide displacement, 1 h | inhibition, % at 21.7 µM | 220,000 compounds, 0.71% hits | AID 781, 2007;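 active means inhibition above about 70%, limit read from the data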;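 further: 0% = full 14-3-3 plus peptide FRET controls and 100% = background without 14-3-3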
# MsrA inhibitor = bovine MsrA enzyme inhibitors, primary screen, biochemical, absorbance, HTS; Methionine sulfoxide reductase A (Bos taurus); purified bovine MsrA, absorbance read-out; inhibition, % at 15.5 µM; 360,000 compounds, 0.75% hits; AID 651718, 2012; in the data active means inhibition above about 4.5%;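 further: 0% = vehicle wells with enzyme and 100% = reference inhibitor wells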
# p-CIP stab down = p/CIP-EGFP fusion destabilizers, primary screen, fluorescence, F442A cells | 16 h | decrease of EGFP signal, % at 10 µM | Q05BA5 | 290,000 compounds, 0.01% hits;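 active means EGFP signal decrease of at least 30% at 10 µM or well 3 SD below plate mean, unless failing retest; inactive means the rest, including hits failing retest or dose response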
# Target sequence (Q05BA5 1-1403): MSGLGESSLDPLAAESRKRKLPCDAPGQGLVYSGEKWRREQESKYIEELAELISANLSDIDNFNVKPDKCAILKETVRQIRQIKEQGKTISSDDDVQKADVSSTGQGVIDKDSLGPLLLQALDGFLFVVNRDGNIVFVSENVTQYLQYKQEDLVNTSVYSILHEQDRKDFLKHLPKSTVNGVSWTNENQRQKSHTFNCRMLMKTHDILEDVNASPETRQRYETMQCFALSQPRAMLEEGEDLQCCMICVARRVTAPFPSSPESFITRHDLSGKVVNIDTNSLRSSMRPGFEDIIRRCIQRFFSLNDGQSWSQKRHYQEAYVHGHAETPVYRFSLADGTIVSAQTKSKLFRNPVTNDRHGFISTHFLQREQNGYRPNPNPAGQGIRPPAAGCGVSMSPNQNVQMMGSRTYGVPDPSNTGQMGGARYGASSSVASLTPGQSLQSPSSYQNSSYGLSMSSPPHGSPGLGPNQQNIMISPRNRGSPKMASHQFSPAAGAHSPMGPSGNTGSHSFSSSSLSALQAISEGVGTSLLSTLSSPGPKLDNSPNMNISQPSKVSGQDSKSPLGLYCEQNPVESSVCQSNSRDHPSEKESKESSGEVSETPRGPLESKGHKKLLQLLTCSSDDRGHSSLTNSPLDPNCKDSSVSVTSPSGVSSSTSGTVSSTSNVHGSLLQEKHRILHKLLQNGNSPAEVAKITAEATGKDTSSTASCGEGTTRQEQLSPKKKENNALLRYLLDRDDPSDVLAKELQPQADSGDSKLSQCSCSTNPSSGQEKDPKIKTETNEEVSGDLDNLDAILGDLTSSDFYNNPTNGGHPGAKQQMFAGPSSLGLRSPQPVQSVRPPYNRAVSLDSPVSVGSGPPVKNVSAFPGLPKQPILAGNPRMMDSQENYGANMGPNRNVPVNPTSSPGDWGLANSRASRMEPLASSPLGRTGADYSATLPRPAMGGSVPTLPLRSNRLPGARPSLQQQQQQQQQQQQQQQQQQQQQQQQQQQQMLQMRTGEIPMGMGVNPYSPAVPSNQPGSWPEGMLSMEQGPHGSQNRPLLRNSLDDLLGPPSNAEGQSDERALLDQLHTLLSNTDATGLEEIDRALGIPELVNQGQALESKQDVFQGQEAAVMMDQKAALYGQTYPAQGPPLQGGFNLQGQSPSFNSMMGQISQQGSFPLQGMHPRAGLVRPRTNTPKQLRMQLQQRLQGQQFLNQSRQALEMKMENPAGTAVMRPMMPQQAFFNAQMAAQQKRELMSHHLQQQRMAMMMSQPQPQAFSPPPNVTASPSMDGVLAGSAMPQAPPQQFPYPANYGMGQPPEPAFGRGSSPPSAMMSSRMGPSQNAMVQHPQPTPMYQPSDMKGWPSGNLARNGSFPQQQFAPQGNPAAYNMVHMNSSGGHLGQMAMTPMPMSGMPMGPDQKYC
# bovine MsrA act = bovine MsrA enzyme activators, primary screen, biochemical, absorbance, HTS. Methionine sulfoxide reductase A (Bos taurus). purified bovine MsrA, absorbance read-out. activation, % at 10.6 µM. 360,000 compounds, 0.3% hits; in the data active means activation above about 7.5%;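 further: 0% = vehicle and 100% = reference activator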
# MsrA activ conf = bovine MsrA activators, retest, confirmation, biochemical, absorbance, HTS | 1,000 compounds, 12% hits | shares compounds with bovine MsrA act | activation, % at 10.6 µM | AID 602270, 2012 | purified bovine MsrA, absorbance read-out; in the data active means activation above about 4%;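 further: enzyme coupled to thioredoxin and thioredoxin reductase with NADPH; 0% = vehicle wells and 100% = reference activator wells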
# The depositor's hits bear a star; · = no result shown; ! = a repeat was not active.
SMILES,14-3-3 Bad inh,MsrA inhibitor,p-CIP stab down,bovine MsrA act,MsrA activ conf
Cc1nnc(N/N=C/c2ccco2)n1N,-18.6,1.4,14.7,16.3*,-2.1
COc1ccccc1COCC(O)CNCC1(N2CCCCC2)CCCCC1 (stereo not drawn),62.1,-0.4,-0.3,-1.4,·
C[C@H](CO)N1C[C@H](C)[C@@H](CN(C)Cc2ccccc2)OCCCC[C@H](C)Oc2ccc(N(C)C)cc2C1=O,·,-0.4,·,8.7*,-3.0
O=c1c2cc(F)ccc2sn1-c1ccc(F)cc1,·,·,·,7.3,·
CN(CC(=O)Nc1ccccc1Cl)C(=O)COC(=O)c1ccc([N+](=O)[O-])s1,·,0.9,·,12.3*,1.9
O=C(NCC1CCN(C(=O)C(=O)c2cccs2)CC1)c1ccncc1,·,0.4,·,·,·
CC(=C/c1ccccc1)/C=N/NC(=O)c1cccs1,0.0,4.3,-5.5,15.9*,0.9
COC(=O)c1cc2c(c3c4cc(F)ccc4n(C(=O)c4ccccc4)c13)C(=O)N(C1CCCCC1)C2,·,1.2,·,·,·
CCC(C)(C)n1nnnc1C(c1ccc(C)cc1)N1CCN(Cc2ccc3c(c2)OCO3)CC1 (stereo not drawn),-4.8,0.0,3.5,8.7*,-1.4
C/C(=N/Nc1ccccc1C(=O)O)c1cccs1,·,4.0,-5.8,16.0*,-3.0
COc1ccccc1C(=O)Nc1ccccn1,7.0,0.7,-0.2,12.4*,-1.2
Cc1cc(-c2ccccc2)cc(=O)[nH]1,·,1.3,·,12.8*,-1.9
O=C(COC(=O)c1cncc(Br)c1)NC12CC3CC(CC(C3)C1)C2,·,0.1,·,9.3*,-1.1
CN(C)CCNC(=O)c1cccc(-c2cnc3c(NC=O)cc(-c4cc(F)c(F)c(F)c4)cn23)c1,·,-0.1,·,8.0*,-1.2
Cc1ccc(S(=O)(=O)N2C[C@H]3[C@H]4C(=O)N(c5ccccc5)C(=O)[C@H]4C[C@H](OC(=O)Nc4c(C)noc4C)[C@@]3(O)C2)cc1,·,-1.5,·,-5.7,·
COC(=O)Cc1[nH]nc2c1C(c1c[nH]c3ccccc13)C(C#N)=C(N)O2 (stereo not drawn),-8.1,-0.7,-5.8,11.9*,-1.1
N#Cc1cn(CC(=O)N2CCCc3ccccc32)c2ccccc12,2.7,0.6,4.0,8.1*,0.6
O=C(NCc1ccc(F)cc1)c1cc2ccccc2o1,·,-1.3,0.8,9.6*,-0.2
Cc1cccc(-c2nc(NCCN(C)C)c3ccccc3n2)c1,·,0.1,·,-1.9,·
CSc1ccc(C=NNc2ccc(S(=O)(=O)Nc3ccccc3C(=O)O)cc2[N+](=O)[O-])cc1,·,-0.1,·,-1.9,·
CN(c1cccnc1)c1ccc(NC(=O)Cc2c[nH]c3ccccc23)cc1-c1cccnc1F,·,0.8,·,·,·
CCC(=O)N1CCc2cc(Br)cc(S(=O)(=O)CCC(=O)NCc3ccco3)c21,-0.3,·,9.1,14.1*,0.4
COc1ccc(C)cc1N(C(=O)c1ccccc1F)c1nc2ccccc2s1,13.0,0.0,-4.0,12.9*,-0.7
Cc1cc(C)c(NC(=O)COC(=O)c2ccc([N+](=O)[O-])s2)c(C)c1,4.4,0.5,-7.3,-3.7,·
CC(C)c1ccc(C(=O)CSc2ncn[nH]2)cc1,5.5,-0.6,-7.1,14.2*,-2.0
SMILES,14-3-3 Bad inh,MsrA inhibitor,p-CIP stab down,bovine MsrA act,MsrA activ conf
O=C(NNC(=O)c1cc2ccccc2o1)c1ccc(F)cc1,·,-0.3,·,-3.2,·
O=C(COC(=O)c1cc(-c2cccs2)nc2ccccc12)NCc1ccco1,-3.7,0.0,-5.8,-1.8,·
COc1ccc(OC)c(/C=C/c2[nH]c(=O)[nH]c(=O)c2[N+](=O)[O-])c1,·,2.5,-7.1,-5.1,·
CCCCCCCCN1C(=O)[C@@H](CC(=O)N2CCSCC2)C[C@@]2(C(=O)OC)C1=C[C@H](C1CCCC1)O[C@@H]2C,·,-0.9,·,·,·
O[C@@H](Cc1ccccc1)[C@@H](/C=C/c1ccccc1)NCCc1ccccc1,·,0.4,·,·,·
COc1ccc(NC2=NC(=S)N(c3ccccc3C)C23CCCCC3)cc1,-12.0,1.8,-7.8,-1.8,·
CC(C)c1ccc(NC(=S)NCc2cccs2)cc1,-22.2,0.7,-3.7,8.1*,-2.7
Cn1c(SCc2cccc(Cl)c2)nc(C(F)(F)F)cc1=O,5.3,-1.1,-8.1,8.4*,-5.5
COc1cc(C(C)=O)ccc1OCC(O)CNCC1(N2CCCCC2)CCCCC1 (stereo not drawn),29.5,0.7,15.0,19.3*,-0.2
CCOc1ccc(NS(=O)(=O)c2ccc3[nH]c(=O)c(=O)[nH]c3c2)cc1,-12.7,1.2,19.0,-4.3,·
CC1=C(C(=O)Nc2cc(C)ccc2C)C(c2cccs2)NC(=S)N1 (stereo not drawn),-5.8,0.9,-8.9,8.2*,-0.8
O=C(NCC1CCN(C(=O)C(=O)c2cccs2)CC1)c1ccc2c(c1)CCO2,·,1.3,·,·,·
C=CCn1cccc(C(=O)Nc2ccc(Cl)cc2)c1=O,·,2.2,-21.7,7.8*,-3.8
Cc1ccc(C2(C)NC(=O)N(CC(=O)N(C)CC(=O)Nc3cccc4ccccc34)C2=O)cc1 (stereo not drawn),·,-0.9,·,-0.1,·
CC1CC(C)CN(CCCNC(=O)CCNC(=O)Cn2ccc3ccccc3c2=O)C1 (stereo not drawn),-4.6,-0.2,-8.3,7.7*,-0.5
C=CCn1c(SCCN2CCCC2)nc2c([nH]c3ccccc32)c1=O,-7.3,1.1,-5.4,8.4*,-1.2
O=[N+]([O-])c1cc(Br)c(O)c(C=Nc2ccc(N3CCOCC3)cc2)c1,-18.6,0.7,-22.4,10.3*,7.8*
Cc1ccc(C(N)=O)cc1S(=O)(=O)Nc1cccc(C)c1C,-4.1,-0.6,-1.8,15.7*,-3.7
CCOC(=O)C1=C(C)Nc2ccccc2N=C1NC(=O)c1oc2ccccc2c1COC,·,-0.3,·,-4.8,·
O=C1/C(=C\c2ccco2)SC(=S)N1c1ccc(O)cc1,1.6,0.8,-4.6,-6.1,·
COCCCNC(=O)CCN1N=C(c2ccccc2)CCC1=O,·,0.0,-1.4,-1.9,·
Cn1c(-c2ccc(F)cc2)cnc1NCc1ccc(C#N)cc1,5.9,1.6,3.1,-14.0,·
O=C(NC1CC1)c1ccc(NS(=O)(=O)c2ccc(F)cc2)cc1,·,0.1,·,10.6*,-1.4
O=C(NN1C(=O)c2cc(Br)ccc2NC1c1cc(Br)cc(Br)c1O)c1ccncc1 (stereo not drawn),-3.5,0.2,-11.1,8.9*,-4.2
CC(C)[C@H](N)C(=O)N[C@H](C(=O)N1CCC2CCN(Cc3ccccc3)CC21)C(C)C (stereo partly drawn),·,0.4,·,·,·
SMILES,14-3-3 Bad inh,MsrA inhibitor,p-CIP stab down,bovine MsrA act,MsrA activ conf
CN(C)C(=O)c1cccc(-c2cc(NC=O)c3ncc(-c4ccc(F)c(Cl)c4)n3c2)c1,·,0.8,·,9.3*,0.9
C[C@H](O)[C@@H]1C(=O)N2CCc3c([nH]c4c(-c5ccccc5)cccc34)[C@@H]2C[C@@H]1N(C)C(=S)NCCc1ccccc1,·,-1.4,·,·,·
COC(=O)[C@@H](Cc1ccc(O)cc1)NC(=O)[C@H]1O[C@@H](n2cnc3c(=O)[nH]c(N)nc32)[C@H](O)[C@@H]1O,·,-0.2,·,·,·
CN1C(=O)[C@@]2(O[C@H]3C=CC=CN3C3=C2C(=O)CCC3)c2cccc(Br)c21,·,0.6,·,·,·
O=C(N[C@H](C(=O)N1CCC[C@H]1C(=O)NC1CCCC1)c1ccccc1)C1CC1,·,0.1,·,·,·
COC(=O)c1[nH]c2c(c1C)C(=O)CC(c1cc(OC)ccc1OC)C2 (stereo not drawn),4.2,-0.8,1.4,9.9*,-0.4
CCc1cc2c(-c3ccccc3)cc(=O)oc2cc1OC(=O)c1cccs1,-6.7,1.6,11.4,11.1*,-3.9

# High-throughput results: PubChem, several laboratories
